Results filed as inconclusive are left out. Unmarked numbers belong to inactive results. Calls of active or inactive are those of the source. Calls come from the whole dose curve; as a rule, active = well fitted curve in the direction sought with a large enough effect; inconclusive = small, poorly fitted or top-dose-only effect, or another doubt; inactive = no such curve, though single readings can be large; an effect the other way counts as inactive or inconclusive. Bridge positions count the residues as written; N and C are the ends. Square brackets hold non-standard residues; d marks the D form. Peptide text beside a SMILES is read from it. * marks the point of attachment. ξ: configuration not given here. Ileψ(thiazoline)Cys = CC[C@H](C)[C@H](N)C1=N[C@H](C(=O)*)CS1; ξDab(CH2SO3H) = NC(CCNCS(=O)(=O)O)C(=O)O; d(aIle) = CC[C@H](C)[C@@H](N)C(=O)O; Heptanoyl(6-Me) = CC(C)CCCCC(=O)*; dOrn = NCCC[C@@H](N)C(=O)O; Orn = NCCC[CH](N)C(=O)O; Dab = NCC[CH](N)C(=O)O

Test [1] addresses ATP-dependent 6-phosphofructokinase (Trypanosoma brucei brucei) (UniProt O15648). Briefly: qHTS Assay to Find Inhibitors of T. brucei phosphofructokinase: hit validation (AID 492961).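 Note: luminescence reports ADP formed as PFK phosphorylates fructose-6-phosphate with ATP; % is set by controls: 0 for no effect and ±100 for the full control effect.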 An outline of the steps: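 ADP-Glo luminescence read-out of ADP formed by 1.25 nM PFK from 0.1 mM ATP and 0.5 mM F6P (TEA pH 8.0, 45 min, RT). Compounds titrated; activity normalized to no-enzyme and full-enzyme controls.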
A general note: Quantitative high-throughput screening tests each substance at several concentrations.

Test [2] deals with Ubiquitin carboxyl-terminal hydrolase 1 (Homo sapiens) (UniProt O94782). The experiment in a line: Inhibitors of USP1/UAF1: Pilot qHTS (AID 504865).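 Note: rhodamine fluorescence freed from ubiquitin-rhodamine substrate followed over time; top concentration of the series differs between compounds; % is set by controls: 0 for no effect and ±100 for the full control effect; nearly all actives have a fitted effect of over 35% in size.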 An outline of the steps:
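USP1/UAF1 complex (1nM) preincubated with compound 15 min at room temperature, then Ub-Rho substrate (150nM final) added. Fluorescence read kinetically at 480/540 nm, 6 reads every 60 seconds. Buffer: 50mM HEPES pH 7.8, 0.5mM EDTA, 0.1 mg/ml BSA, 1mM TCEP, 0.01% Tween-20.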

Test [3] deals with Luciferin 4-monooxygenase (Photinus pyralis) (UniProt P08659). Briefly: Biochemical firefly luciferase enzyme assay for NPC (AID 624030).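 Note: purified P. pyralis luciferase at 10 nM with luciferin and ATP substrate; 0% = DMSO and -100% = full luciferase inhibition by PTC124 control; nearly all actives have a fitted effect of over 70% in size.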 In a few lines:
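Direct inhibition of firefly luciferase enzyme (10 nM final, 50 mM Tris Acetate) assessed by luminescence within 5 minutes. Percent activity scaled between DMSO and PTC124 positive control, with concentration-effect curves classified by fit quality and response.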

Test [4] is described as follows: qHTS profiling for inhibitors of Plasmodium falciparum proliferation (AID 504749).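 For activity, negative = inhibition: 0% = DMSO vehicle and full inhibition = artemisinin control.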 For all read-outs here: nearly all actives have a fitted effect of over 60% in size. Note: potency is the fitted concentration of half-maximal effect. The following applies: P. falciparum in erythrocytes, SYBR Green DNA, 72 h; for activity, negative = inhibition: at 28.7 µM (top of the series). In a few lines:
(§1)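 Infected RBCs, 0.3% parasitemia/2.5% Hct final; cpd 72 h, 37 C, 5% CO2; lysis buffer with saponin/triton/SYBR Green I, o/n RT dark; FI 485/535; norm. to artemisinin (0.29 uM) and DMSO.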

Test [5] has as its system ATS189. Described as above. The following applies: P. falciparum in erythrocytes, SYBR Green DNA, 72 h; series mostly up to 28.7 µM. In a few lines: as §1
In test [6] the test system is C2A. The test is described as above. The following applies: P. falciparum in erythrocytes, SYBR Green DNA, 72 h; series mostly up to 28.7 µM. In a few lines: as §1
Test [7] has as its system CP191. Described as above. The following applies: P. falciparum in erythrocytes, SYBR Green DNA, 72 h; series mostly up to 28.7 µM. In a few lines: as §1
For test [8], the system named is CP192. Described as above. As to conditions: P. falciparum in erythrocytes, SYBR Green DNA, 72 h; series mostly up to 28.7 µM. An outline of the steps:
as §1

For test [9], the system named is CP201. Described as above. The following applies: P. falciparum in erythrocytes, SYBR Green DNA, 72 h; series mostly up to 28.7 µM. In a few lines: as §1
The test system of test [10] is CP215. The description is as above. As to conditions: P. falciparum in erythrocytes, SYBR Green DNA, 72 h; series mostly up to 28.7 µM. In a few lines:
as §1

The subject of test [11] is CP237. The description is as above. The following applies: P. falciparum in erythrocytes, SYBR Green DNA, 72 h; series mostly up to 28.7 µM. In a few lines:
as §1

The subject of test [12] is CP238. The test is described as above. The following applies: P. falciparum in erythrocytes, SYBR Green DNA, 72 h; series mostly up to 28.7 µM. In a few lines:
as §1

The subject of test [13] is CP268. The description is as above. The following applies: P. falciparum in erythrocytes, SYBR Green DNA, 72 h; series mostly up to 28.7 µM. In a few lines:
as §1

In test [14] the test system is CP269. The description is as above. As to conditions: P. falciparum in erythrocytes, SYBR Green DNA, 72 h; series mostly up to 28.7 µM. An outline of the steps: as §1
The subject of test [15] is CP286. Described as above. The following applies: P. falciparum in erythrocytes, SYBR Green DNA, 72 h; series mostly up to 28.7 µM. In a few lines: as §1
Test [16] deals with CP325. Described as above. As to conditions: P. falciparum in erythrocytes, SYBR Green DNA, 72 h; series mostly up to 28.7 µM. An outline of the steps: as §1
Test [17] has as its system CP329. The description is as above. The following applies: P. falciparum in erythrocytes, SYBR Green DNA, 72 h; series mostly up to 28.7 µM. In a few lines: as §1
Test [18] relates to FAB9. The description is as above. The following applies: P. falciparum in erythrocytes, SYBR Green DNA, 72 h; series mostly up to 28.7 µM. An outline of the steps: as §1
Test [19] relates to JCK. The description is as above. The following applies: P. falciparum in erythrocytes, SYBR Green DNA, 72 h; series mostly up to 28.7 µM. In a few lines:
as §1

For test [20], the system named is PC49. Described as above. As to conditions: P. falciparum in erythrocytes, SYBR Green DNA, 72 h; series mostly up to 28.7 µM. In a few lines:
as §1

Chain of Luciferin 4-monooxygenase (Photinus pyralis) (P08659 whole entry, looked up): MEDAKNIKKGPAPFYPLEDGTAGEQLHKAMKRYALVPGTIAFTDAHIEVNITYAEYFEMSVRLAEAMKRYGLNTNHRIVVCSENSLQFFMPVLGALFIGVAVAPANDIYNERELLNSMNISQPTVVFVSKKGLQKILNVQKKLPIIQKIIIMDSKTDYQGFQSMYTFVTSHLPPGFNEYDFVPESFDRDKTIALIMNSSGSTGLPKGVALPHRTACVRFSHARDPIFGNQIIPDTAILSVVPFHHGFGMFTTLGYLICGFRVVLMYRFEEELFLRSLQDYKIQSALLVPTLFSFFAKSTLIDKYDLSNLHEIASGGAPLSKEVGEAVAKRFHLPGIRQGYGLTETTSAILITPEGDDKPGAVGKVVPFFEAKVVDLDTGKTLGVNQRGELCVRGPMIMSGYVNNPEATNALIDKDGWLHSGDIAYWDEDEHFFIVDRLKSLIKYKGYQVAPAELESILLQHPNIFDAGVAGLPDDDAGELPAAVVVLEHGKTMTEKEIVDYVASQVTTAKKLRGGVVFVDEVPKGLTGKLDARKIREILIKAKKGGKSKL
Chain of ATP-dependent 6-phosphofructokinase (Trypanosoma brucei brucei) (O15648 whole entry, looked up): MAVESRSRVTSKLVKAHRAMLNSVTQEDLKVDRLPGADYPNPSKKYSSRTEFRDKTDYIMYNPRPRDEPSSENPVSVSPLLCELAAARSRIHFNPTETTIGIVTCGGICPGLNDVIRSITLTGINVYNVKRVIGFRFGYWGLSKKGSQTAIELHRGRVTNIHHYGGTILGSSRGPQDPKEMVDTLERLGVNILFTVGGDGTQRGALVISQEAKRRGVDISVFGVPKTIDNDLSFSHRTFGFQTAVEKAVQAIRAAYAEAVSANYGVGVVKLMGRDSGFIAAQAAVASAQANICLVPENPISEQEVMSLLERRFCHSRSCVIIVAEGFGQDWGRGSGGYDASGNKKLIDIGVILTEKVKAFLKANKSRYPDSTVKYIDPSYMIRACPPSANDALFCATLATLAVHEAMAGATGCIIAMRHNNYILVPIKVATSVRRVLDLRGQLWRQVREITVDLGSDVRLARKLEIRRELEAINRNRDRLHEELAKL
Chain of Ubiquitin carboxyl-terminal hydrolase 1 (Homo sapiens) (O94782 whole entry, looked up): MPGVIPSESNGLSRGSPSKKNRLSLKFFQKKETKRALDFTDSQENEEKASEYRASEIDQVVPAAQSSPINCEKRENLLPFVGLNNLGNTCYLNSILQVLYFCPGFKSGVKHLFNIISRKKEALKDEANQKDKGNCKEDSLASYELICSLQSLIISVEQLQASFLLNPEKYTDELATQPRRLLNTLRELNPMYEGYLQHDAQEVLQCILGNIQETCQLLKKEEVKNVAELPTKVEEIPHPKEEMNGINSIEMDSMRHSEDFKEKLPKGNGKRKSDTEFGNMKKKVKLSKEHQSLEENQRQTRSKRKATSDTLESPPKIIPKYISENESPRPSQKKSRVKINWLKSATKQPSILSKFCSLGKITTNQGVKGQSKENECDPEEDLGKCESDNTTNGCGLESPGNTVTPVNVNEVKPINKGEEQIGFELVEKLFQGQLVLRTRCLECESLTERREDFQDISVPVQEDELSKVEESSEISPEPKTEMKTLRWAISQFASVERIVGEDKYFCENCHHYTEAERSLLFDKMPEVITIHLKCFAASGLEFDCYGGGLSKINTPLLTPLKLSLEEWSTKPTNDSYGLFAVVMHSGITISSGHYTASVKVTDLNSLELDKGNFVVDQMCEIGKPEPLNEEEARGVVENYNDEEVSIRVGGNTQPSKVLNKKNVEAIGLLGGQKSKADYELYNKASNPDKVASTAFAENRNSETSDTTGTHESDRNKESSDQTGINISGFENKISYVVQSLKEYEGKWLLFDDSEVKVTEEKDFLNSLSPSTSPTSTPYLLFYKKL

Consider `CC[C@H](C)[C@H](N)C1=N[C@H](C(=O)N[C@@H](CC(C)C)C(=O)N[C@@H](CCC(=O)O)C(=O)N[C@@H](C(=O)N[C@H]2CCCCNC(=O)[C@@H](CC(N)=O)NC(=O)[C@@H](CC(=O)O)NC(=O)[C@@H](Cc3cnc[nH]3)NC(=O)[C@@H](Cc3ccccc3)NC(=O)[C@@H]([C@@H](C)CC)NC(=O)[C@@H](CCCN)NC2=O)[C@@H](C)CC)CS1` ({Ileψ(thiazoline)Cys}-LE[d(aIle)]K[dOrn][d(aIle)][dF][dH][dD][dN]; lactam 4-C), for which the outcome in [1] was inactive.
With `OC[C@@H](O)[C@H]1O[C@@H]2OC(C(Cl)(Cl)Cl)O[C@H]2[C@H]1O` (stereo not given in full), the compound was called inactive in [1]. Besides, the Potency entry in [2], in test [3], in [5], in test [6], in test [7] and in test [8] was “inactive” in each case. Moreover, the Potency entry in test [9], in test [10], in test [11], in test [12], in [13] and in test [14] was “inactive” each time. The Potency entry in [15], in test [16], in test [17], in [18], in test [19] and in [20] was “inactive” each time. Further, the activity, negative = inhibition in test [4] (parasite line A) was 8.29%; in test [4] (parasite line B), 19.1%.
Take `C[C@]12C=CC(=O)C=C1CC[C@@H]1C2CC[C@]2(C)OC(=O)CCC12` (stereo not given in full): the result in test [1] was inactive. The Potency result in [2], in [3], in [5], in test [6], in test [7] and in test [8] was “inactive” each time. Also, the Potency entry in test [9], in test [10], in test [11], in test [12], in [13] and in test [14] was “inactive” in each case. The Potency entry in [15], in test [16], in test [17], in test [18], in [19] and in test [20] was “inactive” each time. Besides, the activity, negative = inhibition is 2.99% in [4] (parasite line A) and 7.55% in [4] (parasite line B).
On to `C[C@@H]1CC[C@H]2[C@@H](C)C(=O)O[C@@H]3OC4(C)CC[C@@H]1C32OO4` (stereo not given in full), for which, in test [1], the compound was classed as inactive. The Potency result in test [3] was “inactive”. In addition, the Potency in [4] (parasite line A) was 7.9 nM (active); in test [4] (parasite line B), 7.1 nM (active); in [5], 8.9 nM (active); in [6], 11.2 nM (active); in test [7], 7.1 nM (active); in test [8], 16.9 nM (active). Moreover, the Potency is 30.1 nM (active) in [9]; 13.5 nM (active) in test [10]; 10 nM (active) in [11]; 10 nM (active) in [12]; 13.5 nM (active) in [13]; 10.7 nM (active) in test [14]. The Potency in test [15] was 7.1 nM (active); in [16], 15.1 nM (active); in [17] it was 15.1 nM (active); in test [18], 7.9 nM (active).
As for `CCC(C)C1NC(=O)C(CCNCS(=O)(=O)O)NC(=O)C(NC(=O)C(CCNCS(=O)(=O)O)NC(=O)C(NC(=O)C(CCNCS(=O)(=O)O)NC(=O)CCCCC(C)C)C(C)O)CCNC(=O)C(C(C)O)NC(=O)C(CCNCS(=O)(=O)O)NC(=O)C(CCNCS(=O)(=O)O)NC(=O)C(C(C)CC)NC1=O` (stereo not given) ({Heptanoyl(6-Me)}-[ξDab(CH2SO3H)]T[ξDab(CH2SO3H)][Dab][ξDab(CH2SO3H)]II[ξDab(CH2SO3H)][ξDab(CH2SO3H)]T; lactam 4-C; configuration not given here), in test [1], the call was inactive.
Regarding `CNCC(=O)NC(CCCN=C(N)N)C(=O)NC(C(=O)NC(Cc1ccc(O)cc1)C(=O)NC(C(=O)NC(Cc1cnc[nH]1)C(=O)N1CCCC1C(=O)NC(C)C(=O)O)C(C)C)C(C)C` (stereo not given), the result in test [1] was inactive.
With `CCC(C)C1NC(=O)C(Cc2ccc(O)cc2)NC(=O)C(N)CSSCC(C(=O)N2CCCC2C(=O)NC(CC(C)C)C(=O)NCC(N)=O)NC(=O)C(CC(N)=O)NC(=O)C(CCC(N)=O)NC1=O` (stereo not given), the compound was classed as inactive in test [1].
In the case of `CCCCCc1cc(O)c2c(c1)OC(C)(C)C1CC=C(C)CC21` (stereo not given), the result in test [1] was inactive. In addition, the Potency entry in test [3] was “inactive”. Besides, the Potency is 3550 nM (active) in test [4] (parasite line A); 1120 nM (active) in test [4] (parasite line B); 3160 nM (active) in [5]; 10000 nM (active) in [6]; 3980 nM (active) in test [7]; 6010 nM (active) in test [8]. In addition, the Potency is 15100 nM (active) in test [9]; 4260 nM (active) in [10]; 1780 nM (active) in [11]; 3160 nM (active) in test [12]; 6010 nM (active) in test [13]; 4780 nM (active) in test [14]. For the same compound, the Potency was 5620 nM (active) in [15]; 6010 nM (active) in test [16]; 9530 nM (active) in test [17]; 11200 nM (active) in test [19]; 4470 nM (active) in test [20].
Take `CC(C)CC1NC(=O)C(CCCN)NC(=O)C(C(C)C)NC(=O)C2CCCN2C(=O)C(Cc2ccccc2)NC(=O)C(CC(C)C)NC(=O)C(CCCN)NC(=O)C(C(C)C)NC(=O)C2CCCN2C(=O)C(Cc2ccccc2)NC1=O` (stereo not given) (cyclo(FPV[Orn]LFPV[Orn]L); configuration not given here): in [1], the call was inactive.
Consider `CC1(C)[C@@H](C=C(Cl)Cl)[C@@H]1C(=O)OCc1c(F)c(F)cc(F)c1F`, for which, in test [1], the compound was classed as inactive. Further, the Potency result in [2], in test [3], in test [5], in test [6], in [7] and in test [8] was “inactive” in each case. In addition, the Potency entry in [9], in test [10], in [11], in test [12], in test [13] and in test [14] was “inactive” throughout. Also, the Potency entry in test [15], in [16], in test [17], in test [18], in test [19] and in test [20] was “inactive” throughout. Also, the values for the activity, negative = inhibition in test [4] (parasite line A) and in [4] (parasite line B) were 3.24% and 1.84%, respectively.

(Values after PubChem BioAssay (NCATS).)
